{"source": "PubChem BioAssay AID652044", "about": "(Broad Institute, 2013)", "note": "Measured potencies and affinities stand elsewhere. Calls of active or inactive are those of the source.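 How the source made its calls: active means cell-killing curve whose half-maximal dose falls at or below double the top accepted dose; inconclusive means flat fit with drops of 30 to 70%, or poor fit; inactive means the rest, including signal rises.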"}
{"experiment": "NIH3T3 fibroblast cytotoxicity, dose response, cytotoxicity control for PglD inhibitor project, cell-based, CellTiter-Glo luminescence, dry powder (AID 652044)", "settings": "NIH3T3 viability, CellTiter-Glo ATP luminescence, 48 h; series mostly up to 26 µM; activity change, negative = cytotoxic: at the top concentration"}
{"molecule": "CO[C@@H]1CN(C)C(=O)c2ccc(NS(C)(=O)=O)cc2OC[C@@H](C)N(C(=O)C2CCOCC2)C[C@H]1C", "activity change, negative = cytotoxic": "8.99% [at 23.5 µM] (inactive)"}
{"molecule": "CCC(=O)Nc1ccc2c(c1)OC[C@@H](C)N(Cc1ccccn1)C[C@@H](C)[C@H](OC)CN(C)C2=O", "activity change, negative = cytotoxic": "6.56% (inactive)"}
{"molecule": "O=C(C[C@@H]1CC[C@@H]2[C@H](COC[C@@H](O)CN2Cc2ccc(F)cc2)O1)N1CCc2ccccc2C1", "activity change, negative = cytotoxic": "6.57% (inactive)"}
{"molecule": "O=C(N[C@H]1C=C[C@@H](CC(=O)N2CCCCC2)O[C@H]1CO)c1ccc2c(c1)OCO2", "activity change, negative = cytotoxic": "-2.65% (inactive)"}
{"molecule": "O=C(C[C@@H]1C[C@@H]2c3cc(NC(=O)NC4CCCCC4)ccc3O[C@@H]2[C@@H](CO)O1)NCc1cccnc1", "activity change, negative = cytotoxic": "2.95% (inactive)"}
{"molecule": "CC(=O)N[C@H]1CC[C@H](CC(=O)NCc2ccc(Cl)cc2)O[C@H]1CO", "activity change, negative = cytotoxic": "-2.34% (inactive)"}
{"molecule": "CO[C@H]1CN(C)C(=O)c2cc(NC(C)=O)ccc2OC[C@@H](C)NC[C@@H]1C", "activity change, negative = cytotoxic": "5.85% (inactive)"}
{"molecule": "COCC#Cc1cnc2c(c1)C(=O)N([C@@H](C)CO)C[C@H](C)[C@@H](CN(C)C(=O)C1CCC1)O2", "activity change, negative = cytotoxic": "-10.5% (inactive)"}
{"molecule": "CC=Cc1ccc2n(c1=O)C[C@@H]1[C@@H](CO)[C@H](C(=O)NCCOC)[C@H]2N1Cc1nccs1", "note": "(mixture of isomers)", "activity change, negative = cytotoxic": "7.23% (inactive)"}
{"molecule": "C/C=C/c1cnc2c(c1)C(=O)N([C@@H](C)CO)C[C@H](C)[C@@H](CN(C)C(=O)c1cccnc1)O2", "activity change, negative = cytotoxic": "-12.1% (inactive)"}
{"molecule": "Cc1noc(C)c1NC(=O)Nc1cccc2c1O[C@H](CN(C)C(=O)Nc1cccc3ccccc13)[C@@H](C)CN([C@H](C)CO)C2=O", "activity change, negative = cytotoxic": "0.326% (inactive)"}
{"molecule": "C[C@H]1CN([C@@H](C)CO)C(=O)c2cccc(NC(=O)Nc3ccccc3)c2O[C@H]1CN(C)C", "activity change, negative = cytotoxic": "-4.25% (inactive)"}
